Experimental data from the supplement of paper PMC11732987, “Enantioselective OTUD7B fragment discovery through chemoproteomics screening and high-throughput optimisation” (Communications Chemistry, 2025).

Columns and labels:
Assay in all cases: log2 ratio of Biotin-Ahx-Ub-VS probe labelling (fragment/DMSO); higher = less target engagement (more negative = stronger competition), active = hit call of the paper (q ≤ 0.05, log2 ratio ≤ -1)
Conditions in all cases: compound concentration: 200 uM; treatment time: 3 h
[1] = target: T1, USP19 (UniProt O94966)
T1 sequence (whole entry): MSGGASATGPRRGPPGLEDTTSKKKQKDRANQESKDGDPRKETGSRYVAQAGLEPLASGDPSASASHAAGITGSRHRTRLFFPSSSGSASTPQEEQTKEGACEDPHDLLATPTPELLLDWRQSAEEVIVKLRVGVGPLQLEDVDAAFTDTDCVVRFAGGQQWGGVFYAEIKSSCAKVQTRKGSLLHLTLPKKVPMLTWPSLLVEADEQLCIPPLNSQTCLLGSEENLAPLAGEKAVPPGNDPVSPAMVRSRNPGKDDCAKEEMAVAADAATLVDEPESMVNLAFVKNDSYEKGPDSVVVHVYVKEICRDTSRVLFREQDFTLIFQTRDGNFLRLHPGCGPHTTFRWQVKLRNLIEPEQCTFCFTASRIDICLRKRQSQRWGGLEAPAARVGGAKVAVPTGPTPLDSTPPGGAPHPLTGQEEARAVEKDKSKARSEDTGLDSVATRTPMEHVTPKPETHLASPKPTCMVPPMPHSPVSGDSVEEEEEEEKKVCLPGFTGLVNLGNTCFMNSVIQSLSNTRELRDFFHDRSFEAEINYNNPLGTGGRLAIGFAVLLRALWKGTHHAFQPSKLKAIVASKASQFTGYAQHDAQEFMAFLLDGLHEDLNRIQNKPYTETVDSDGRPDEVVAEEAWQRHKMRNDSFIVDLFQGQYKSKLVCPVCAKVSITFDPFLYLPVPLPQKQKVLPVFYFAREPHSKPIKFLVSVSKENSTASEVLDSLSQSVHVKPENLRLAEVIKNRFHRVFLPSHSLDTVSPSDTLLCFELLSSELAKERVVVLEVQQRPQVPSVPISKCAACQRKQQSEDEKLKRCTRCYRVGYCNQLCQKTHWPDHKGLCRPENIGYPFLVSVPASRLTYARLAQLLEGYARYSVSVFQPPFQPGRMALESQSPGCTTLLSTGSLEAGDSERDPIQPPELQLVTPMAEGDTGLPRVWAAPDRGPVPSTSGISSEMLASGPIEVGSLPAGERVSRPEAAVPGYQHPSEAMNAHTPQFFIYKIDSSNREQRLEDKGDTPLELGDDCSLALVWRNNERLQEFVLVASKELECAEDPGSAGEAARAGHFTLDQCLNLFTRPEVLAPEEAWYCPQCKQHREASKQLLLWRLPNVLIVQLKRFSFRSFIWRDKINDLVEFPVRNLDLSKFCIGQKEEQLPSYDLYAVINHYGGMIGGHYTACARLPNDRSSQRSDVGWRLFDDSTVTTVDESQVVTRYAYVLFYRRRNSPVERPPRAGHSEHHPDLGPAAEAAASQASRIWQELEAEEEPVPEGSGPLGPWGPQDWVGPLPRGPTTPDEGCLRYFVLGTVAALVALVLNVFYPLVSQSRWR
Outline: (§1)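 HEK293T lysate (495 µg per sample, in Tris/CHAPS/IGEPAL buffer with protease inhibitors) was exposed in triplicate for 3 h to fragment at 200 µM or to vehicle, then to Biotin-Ahx-Ub-VS at 0.5 µM final for 1 h. Labelled DUBs were enriched on NeutrAvidin, digested with LysC and trypsin, and analysed by diaPASEF LC-MS/MS. Spectronaut label-free quantities were normalised to the global median, and values are average log2 ratios of fragment over vehicle from an unpaired t-test. Only proteins with ≥2 unique peptides were used.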

[2] = target: USP24 (UniProt Q9UPU5)
Chain of USP24 (Q9UPU5 whole entry): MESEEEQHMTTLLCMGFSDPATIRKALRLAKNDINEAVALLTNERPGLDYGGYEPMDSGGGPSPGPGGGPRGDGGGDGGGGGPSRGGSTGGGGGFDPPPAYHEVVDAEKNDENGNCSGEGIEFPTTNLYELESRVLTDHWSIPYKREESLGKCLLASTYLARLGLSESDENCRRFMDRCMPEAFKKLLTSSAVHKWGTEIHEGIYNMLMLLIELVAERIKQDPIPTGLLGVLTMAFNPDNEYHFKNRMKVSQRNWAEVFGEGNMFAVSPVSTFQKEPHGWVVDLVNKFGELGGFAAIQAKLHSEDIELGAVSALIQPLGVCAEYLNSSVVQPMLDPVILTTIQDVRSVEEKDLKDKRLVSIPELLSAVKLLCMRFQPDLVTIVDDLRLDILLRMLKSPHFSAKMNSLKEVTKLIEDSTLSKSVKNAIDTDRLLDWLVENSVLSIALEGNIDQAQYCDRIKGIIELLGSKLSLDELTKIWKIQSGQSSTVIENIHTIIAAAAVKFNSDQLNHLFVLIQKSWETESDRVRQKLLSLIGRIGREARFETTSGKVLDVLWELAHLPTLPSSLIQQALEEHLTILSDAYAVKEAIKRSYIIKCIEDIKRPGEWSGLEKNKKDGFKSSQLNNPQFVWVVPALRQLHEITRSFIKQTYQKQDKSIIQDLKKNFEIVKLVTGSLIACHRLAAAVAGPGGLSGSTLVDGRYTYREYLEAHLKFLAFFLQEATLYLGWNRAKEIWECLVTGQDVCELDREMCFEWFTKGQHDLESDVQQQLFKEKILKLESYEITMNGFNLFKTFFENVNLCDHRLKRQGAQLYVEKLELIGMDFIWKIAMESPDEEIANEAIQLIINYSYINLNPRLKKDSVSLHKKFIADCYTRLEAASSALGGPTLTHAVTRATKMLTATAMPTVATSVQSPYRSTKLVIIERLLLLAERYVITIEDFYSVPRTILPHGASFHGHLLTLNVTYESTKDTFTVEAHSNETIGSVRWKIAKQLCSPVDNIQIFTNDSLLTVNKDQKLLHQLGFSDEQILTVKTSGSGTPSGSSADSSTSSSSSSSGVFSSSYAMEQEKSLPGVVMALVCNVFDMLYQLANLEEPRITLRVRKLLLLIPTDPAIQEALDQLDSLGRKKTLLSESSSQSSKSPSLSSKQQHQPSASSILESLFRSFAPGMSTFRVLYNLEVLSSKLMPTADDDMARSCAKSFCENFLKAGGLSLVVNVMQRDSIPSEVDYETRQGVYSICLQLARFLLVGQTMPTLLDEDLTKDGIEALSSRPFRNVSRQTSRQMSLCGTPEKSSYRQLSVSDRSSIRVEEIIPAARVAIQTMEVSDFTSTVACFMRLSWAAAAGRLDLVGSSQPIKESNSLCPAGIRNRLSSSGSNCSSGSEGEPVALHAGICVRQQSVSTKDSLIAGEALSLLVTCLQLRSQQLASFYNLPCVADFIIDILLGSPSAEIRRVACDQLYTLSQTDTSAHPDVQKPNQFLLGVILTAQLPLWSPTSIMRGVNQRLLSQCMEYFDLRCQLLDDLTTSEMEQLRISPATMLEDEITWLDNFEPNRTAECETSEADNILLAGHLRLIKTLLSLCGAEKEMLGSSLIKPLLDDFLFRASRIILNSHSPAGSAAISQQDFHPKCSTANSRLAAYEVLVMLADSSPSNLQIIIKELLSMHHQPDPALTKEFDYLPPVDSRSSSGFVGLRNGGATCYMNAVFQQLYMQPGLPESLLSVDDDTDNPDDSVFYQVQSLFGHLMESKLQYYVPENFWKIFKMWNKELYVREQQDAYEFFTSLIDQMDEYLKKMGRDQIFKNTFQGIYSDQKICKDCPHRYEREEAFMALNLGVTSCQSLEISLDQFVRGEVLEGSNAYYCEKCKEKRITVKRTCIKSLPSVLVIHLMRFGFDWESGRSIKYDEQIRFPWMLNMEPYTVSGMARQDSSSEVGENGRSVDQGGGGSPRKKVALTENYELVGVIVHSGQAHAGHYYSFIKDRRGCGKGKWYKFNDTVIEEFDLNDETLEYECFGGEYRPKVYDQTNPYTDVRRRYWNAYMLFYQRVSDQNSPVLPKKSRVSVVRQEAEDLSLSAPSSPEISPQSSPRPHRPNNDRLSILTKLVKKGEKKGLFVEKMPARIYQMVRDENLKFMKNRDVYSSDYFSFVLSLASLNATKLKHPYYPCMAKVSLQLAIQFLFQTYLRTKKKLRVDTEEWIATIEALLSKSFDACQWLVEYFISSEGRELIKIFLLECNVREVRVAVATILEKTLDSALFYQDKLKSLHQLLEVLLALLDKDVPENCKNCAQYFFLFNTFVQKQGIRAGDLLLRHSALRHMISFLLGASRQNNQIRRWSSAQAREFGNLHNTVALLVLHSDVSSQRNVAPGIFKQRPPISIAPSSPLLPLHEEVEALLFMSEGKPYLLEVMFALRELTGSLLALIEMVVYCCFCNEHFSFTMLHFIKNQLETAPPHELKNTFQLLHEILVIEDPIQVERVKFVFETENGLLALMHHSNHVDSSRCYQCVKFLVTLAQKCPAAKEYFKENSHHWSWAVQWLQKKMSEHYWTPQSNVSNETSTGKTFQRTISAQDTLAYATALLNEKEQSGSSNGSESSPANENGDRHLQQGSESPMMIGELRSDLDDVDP
Outline: as §1

[3] = target: T2, USP25 (UniProt Q9UHP3)
T2 sequence (whole entry): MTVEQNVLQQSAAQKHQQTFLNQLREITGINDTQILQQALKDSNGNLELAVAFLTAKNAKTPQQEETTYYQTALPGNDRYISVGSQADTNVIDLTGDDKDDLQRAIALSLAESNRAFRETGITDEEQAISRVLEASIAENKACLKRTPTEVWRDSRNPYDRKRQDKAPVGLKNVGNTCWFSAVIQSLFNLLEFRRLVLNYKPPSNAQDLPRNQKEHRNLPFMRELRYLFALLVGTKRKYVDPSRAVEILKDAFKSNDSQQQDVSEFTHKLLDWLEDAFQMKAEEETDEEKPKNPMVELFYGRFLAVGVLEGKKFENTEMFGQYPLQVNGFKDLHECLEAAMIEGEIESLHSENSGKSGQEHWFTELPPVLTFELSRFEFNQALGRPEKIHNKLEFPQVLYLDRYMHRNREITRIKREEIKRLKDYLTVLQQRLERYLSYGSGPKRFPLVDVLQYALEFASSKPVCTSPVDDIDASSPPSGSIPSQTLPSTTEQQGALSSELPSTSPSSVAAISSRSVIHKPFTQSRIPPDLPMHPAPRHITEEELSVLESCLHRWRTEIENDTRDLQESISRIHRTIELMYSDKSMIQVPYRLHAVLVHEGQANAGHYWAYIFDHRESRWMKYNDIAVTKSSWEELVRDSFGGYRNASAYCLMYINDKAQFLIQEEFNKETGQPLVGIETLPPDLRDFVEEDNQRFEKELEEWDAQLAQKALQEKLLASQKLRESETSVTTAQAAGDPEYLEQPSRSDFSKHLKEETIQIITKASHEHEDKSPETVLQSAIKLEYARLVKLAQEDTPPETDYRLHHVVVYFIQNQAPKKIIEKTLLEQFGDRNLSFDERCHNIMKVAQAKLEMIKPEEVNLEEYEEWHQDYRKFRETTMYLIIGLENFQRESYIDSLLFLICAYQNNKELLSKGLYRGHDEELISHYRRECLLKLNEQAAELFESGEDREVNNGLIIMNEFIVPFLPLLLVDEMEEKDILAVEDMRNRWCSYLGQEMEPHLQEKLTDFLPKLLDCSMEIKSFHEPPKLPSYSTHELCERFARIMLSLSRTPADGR
Outline: as §1

[4] = target: T3, USP28 (UniProt Q96RU2)
T3 sequence (whole entry): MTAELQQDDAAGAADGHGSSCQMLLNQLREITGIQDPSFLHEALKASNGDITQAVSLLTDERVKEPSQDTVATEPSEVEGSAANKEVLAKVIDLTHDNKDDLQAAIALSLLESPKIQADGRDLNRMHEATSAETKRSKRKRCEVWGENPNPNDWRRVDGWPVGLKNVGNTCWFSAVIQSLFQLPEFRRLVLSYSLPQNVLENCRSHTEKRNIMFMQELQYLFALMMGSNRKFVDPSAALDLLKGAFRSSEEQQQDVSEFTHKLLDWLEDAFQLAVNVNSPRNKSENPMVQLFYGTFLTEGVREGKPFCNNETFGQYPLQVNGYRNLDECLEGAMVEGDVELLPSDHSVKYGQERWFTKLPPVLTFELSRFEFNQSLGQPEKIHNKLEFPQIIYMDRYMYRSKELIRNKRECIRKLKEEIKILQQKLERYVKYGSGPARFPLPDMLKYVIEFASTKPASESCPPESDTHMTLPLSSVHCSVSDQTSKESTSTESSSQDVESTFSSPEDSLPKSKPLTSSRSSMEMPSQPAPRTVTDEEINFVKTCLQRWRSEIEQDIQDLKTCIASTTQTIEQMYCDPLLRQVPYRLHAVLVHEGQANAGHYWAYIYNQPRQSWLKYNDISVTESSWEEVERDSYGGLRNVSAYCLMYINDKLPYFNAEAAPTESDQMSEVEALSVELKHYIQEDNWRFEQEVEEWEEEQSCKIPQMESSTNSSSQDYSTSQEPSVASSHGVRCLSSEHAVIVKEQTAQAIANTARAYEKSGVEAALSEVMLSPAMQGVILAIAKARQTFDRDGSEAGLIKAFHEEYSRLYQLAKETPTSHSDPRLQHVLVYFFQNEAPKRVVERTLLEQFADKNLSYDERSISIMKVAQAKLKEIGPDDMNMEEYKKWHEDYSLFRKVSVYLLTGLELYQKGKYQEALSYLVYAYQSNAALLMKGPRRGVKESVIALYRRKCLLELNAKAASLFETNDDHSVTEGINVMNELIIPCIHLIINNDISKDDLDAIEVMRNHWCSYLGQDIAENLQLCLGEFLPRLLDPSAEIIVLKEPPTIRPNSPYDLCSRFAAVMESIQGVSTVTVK
Outline: as §1

Measured: log2 ratio of Biotin-Ahx-Ub-VS probe labelling

O=C(CCl)N[C@H]1CCS(=O)(=O)c2ccccc21
inactive: [1] -0.274 | [2] -0.386 | [3] -0.264 | [4] -0.582
